The text below walks through data of ChEMBL document CHEMBL4513216, “Probing the Open Global Health Chemical Diversity Library for Multistage-Active Starting Points for Next-Generation Antimalarials” (ACS Infect Dis, 2020).

The whole screen tested about 65,000 compounds, of which about 2,100 (3.2%) showed an effect of 50% or more. The median lay at about -52%. Many of the other results were omitted from the sample, so strong results are more common in it than they were.

In this test the test system is Plasmodium falciparum. The test is described as follows: Screen against P. falciparum Asexual Blood Stage (ABS), at 5uM. The class given is functional, Dd2. The following applies: tested at 5 uM.
Take `CC(N)Cc1ccccc1Sc1ccccc1` (stereo not given): the INHIBITION was 78.3%.

Consider `COCC(=O)NC(C)Cc1cccc(Cl)c1` (stereo not given), for which the INHIBITION is listed as -14.8%.

Turning to `CCN(CCc1ccccc1)Cn1nc(C)c2c(C)onc2c1=O`, the INHIBITION is given as -13.3%.

With `c1ccc(O[C@@H]2CN(Cc3nccs3)[C@@H]3CCCO[C@@H]32)nc1`, the INHIBITION came out at -4.8%.

With `O=C1CO[C@@H]2CN(Cc3nccs3)C[C@H]2N1Cc1ccncc1`, the INHIBITION is on record as -59.6%.

As for `N[C@@H]1CCC[C@@H](Oc2ccc(F)cc2Oc2ccccc2)[C@@H]1O`, the INHIBITION is 77.4%.

As for `Cc1nc(N)nc(C)c1CC(=O)N1CCCN(CC2CC2)C(C(C)C)C1` (stereo not given), the INHIBITION is recorded as -198%.

For the compound `CN(C)[C@@H]1CN(Cc2cnn(C)c2)[C@@H]2COC[C@H]12`, the INHIBITION is listed as -104%.

As for `Cc1ccc(CNCCC(O)(c2nccn2C)C(F)(F)F)o1` (stereo not given), the INHIBITION was 73.2%.

For the compound `CCN1CCN(C(=O)Cc2ccc(S(=O)(=O)C(F)F)cc2)CC1`, the INHIBITION is given as -124%.

With `Cc1cccc(CN2C[C@@H]3OCCN(C)[C@@H]3C2)n1`, the INHIBITION is -14.4%.

Regarding `Cc1ccccc1OCC(=O)N1CCN(C2CCOC2=O)CC1` (stereo not given), the INHIBITION is -28.3%.

Consider `Fc1cnc(N2CCOC3(CCN(Cc4ccsc4)CC3)C2)nc1`, for which the INHIBITION is on record as 81.6%.

Regarding `O=S(=O)(NC[C@H]1C[C@@H]2CCN1C[C@@H]2CN1CCCC1)c1ccc(Cl)cc1`, the INHIBITION stood at 89.4%.

`O=C1C[C@@H]2CC[C@H](CN1)N2C1CCSCC1`: the INHIBITION was -19.5%.

For `O=C(c1ccco1)N1C[C@H]2CCCN(Cc3ccncc3)[C@H]2C1`, the INHIBITION is recorded as -19.6%.

Regarding `CN(C)c1nc2c(c(N(C)Cc3n[nH]c4c3CCCC4)n1)CCNCC2`, the INHIBITION is on record as 84.4%.

In the case of `CC(c1cn2ccsc2n1)n1cc2[nH]cccc-2c1=O` (stereo not given), the INHIBITION is -134%.

As to `Cc1nn(C)cc1C1=NS(=O)(=O)N(C)C(C(=O)Nc2ccc(Cl)cc2)=C1`, the INHIBITION worked out at 83.4%.

For `O=C(CCN1CCCC1c1cccc2c1OCCO2)N1CCCCC1` (stereo not given), the INHIBITION is given as 73.2%.

`CN1CCCC1c1cccc(Cc2ccc(F)cc2)n1` (stereo not given): the INHIBITION is 62.1%.

With `Fc1ccc2[nH]c3c(c2c1)CCN1C(c2ccncc2)N2CCC31CC2` (stereo not given), the INHIBITION is recorded as 89.6%.

Take `COc1ccc(CN2CCNC(=O)CC2)cc1SC(F)(F)F`: the INHIBITION worked out at 74.5%.

As for `Cc1cc(C)cc(OCC(=O)N2CCCN(CC(N)=O)CC2)c1`, the INHIBITION worked out at -21.7%.

In the case of `CN1CC2(CCNCC2)CC1C(=O)NCCCNc1cccnc1` (stereo not given), the INHIBITION is reported as -62%.

In the case of `Cc1noc(C)c1CN1C[C@@H]2COC[C@@H](C(=O)N3CCCO3)[C@@H]2C1`, the INHIBITION is -40.4%.

As for `COc1ccccc1C1SCC(=O)Nc2n[nH]cc21` (stereo not given), the INHIBITION is recorded as -117%.

Take `CCNC(=O)[C@H]1CN(Cc2ccccc2)C[C@@H]1C(=O)c1ccccc1`: the INHIBITION is listed as -76.3%.

With `O=C(CN1CCCC(c2ccn[nH]2)C1)Nc1nncs1` (stereo not given), the INHIBITION is 89.1%.

As to `Cn1cc(C2SCC(=O)Nc3c2cnn3C(C)(C)C)cn1` (stereo not given), the INHIBITION is given as -6.82%.

On to `Cn1cccc1C(CNC(=O)COc1ccc(Cl)cc1Cl)N1CCCC1` (stereo not given), for which the INHIBITION turned out to be 74.3%.

With `CN(C)C[C@@H]1C[C@@H]2CN(c3ncc(F)cn3)CC[C@@H]2N1C`, the INHIBITION is reported as 12.3%.

Consider `COc1ccc(C2SCC(=O)Nc3ccsc32)cc1` (stereo not given), for which the INHIBITION is given as -71.1%.

`O=C1Nc2ccccc2C12CCN(Cc1ccccn1)CC2`: the INHIBITION is on record as -45.4%.

`Cc1noc(C)c1CN1CC[C@H]2OCC[C@@]2(C(=O)NCC2CC2)C1`: the INHIBITION was -139%.

In the case of `CN(C)CCN1CCCC12CCCN(C(=O)c1cccnc1)C2` (stereo not given), the INHIBITION is given as -10.1%.

With `Cc1ncsc1CN1C[C@@H]2CCCO[C@@H]2[C@H](Nc2ccccn2)C1`, the INHIBITION stood at -27.2%.

`Cc1cc(CN2C[C@@H]3COC[C@]3(CN(C)C)C2)no1`: the INHIBITION is -59%.

Take `COc1cccc(-n2ccc3nc(N4CCCC4)ncc3c2=O)c1`: the INHIBITION came out at 91.7%.

Take `c1ccc(COC2C[C@@H]3CN(Cc4cccnc4)C[C@@H]3C2)cc1` (stereo not given in full): the INHIBITION is -9.68%.

Consider `c1ccc(CN2CCC3(CC2)CCN(Cc2cccs2)C3)nc1`, for which the INHIBITION is recorded as 54.8%.

As for `c1cc2c(cc1CN1CC[C@H]3CO[C@H](CN4CCCC4)[C@H]3C1)OCO2`, the INHIBITION stood at 78.6%.

`CNC(=O)[C@H]1C[C@@H]2CCN(Cc3ccncc3)C[C@H]2O1`: the INHIBITION was -70.6%.

Regarding `CC(C)(C)n1cc(C2=CCN(CCNC(=O)c3ccccc3)CC2)cn1`, the INHIBITION worked out at 19.4%.

With `O=C(C1CCCCC1)N1CCO[C@@H]2CNC[C@@H]21`, the INHIBITION is reported as -65.1%.

Consider `O=C([C@@H]1CC[C@@H]2[C@@H](CCN2Cc2ccncc2)O1)N1CCCCO1`, for which the INHIBITION is reported as -84.8%.

Consider `Fc1cnc(N2CCCC3(CCN(Cc4ccco4)C3)C2)nc1` (stereo not given), for which the INHIBITION stood at 78.2%.

As for `O=C(Nc1ccc(Cl)cn1)c1cncc(C2CCNCC2)n1`, the INHIBITION was 70%.

Turning to `NC(=O)CN1CCCN(C(=O)Cc2ccc(Br)cc2)CC1`, the INHIBITION is -114%.

Consider `COCC1CC2(CCN(Cc3ccoc3)CC2)CN1C(C)C` (stereo not given), for which the INHIBITION worked out at 71.6%.

For the compound `CNc1ncc(CN(C)c2ncnc3onc(C)c23)cn1`, the INHIBITION was -3.41%.

Take `Cc1ccnc(NCCNC(=O)C2CC3(CCNCC3)CN2C)c1` (stereo not given): the INHIBITION is reported as -81.4%.

Regarding `COCCN1CCC2(CC1)CC(NCc1ccc(C)s1)c1ccccc12` (stereo not given), the INHIBITION is on record as 77.2%.

Take `Cc1cccc(CN2C(=O)C[C@H]3[C@@H]2CCN3Cc2nccs2)n1`: the INHIBITION is given as -3.26%.

As to `CCOC(=O)C1(Cc2ccccc2)CCCN(Cc2nccn2CC)C1` (stereo not given), the INHIBITION is 71.1%.

Take `OCCN1CCOC2(CCCN(c3ncccn3)C2)C1` (stereo not given): the INHIBITION is given as -14.1%.

In the case of `CN(Cc1cc(C2CC2)on1)C(=O)CN1CC(c2ccccc2)CC1=O` (stereo not given), the INHIBITION is reported as -67.9%.

Regarding `CCN1CCC2(CC1)CN(CCO)c1ccccc12`, the INHIBITION is given as -30.2%.

For `C[C@H]1C[C@@H]2CCN(Cc3nccs3)C[C@H]2O1`, the INHIBITION is -9.59%.

Take `Cc1ccccc1CC(=O)N1C[C@@H](O)[C@H](N2CCC(F)(F)CC2)C1`: the INHIBITION was -76.9%.

Regarding `NC(=O)CC1CC2(CCNCC2)c2cc(F)ccc21` (stereo not given), the INHIBITION is on record as -82.7%.

In the case of `Cc1cc(Cl)ccc1C(=O)C1CCCN(Cc2cnc(N(C)C)s2)C1` (stereo not given), the INHIBITION was -28.8%.

Regarding `CNC1CCN(C2CCN(c3ccc(-c4ccco4)cc3)CC2)CC1`, the INHIBITION was determined as 86.4%.

As for `O=C1CO[C@@H]2CN(C3CCOCC3)C[C@H]2N1Cc1ccncc1`, the INHIBITION was found to be -24.5%.

On to `Cc1cnc(N2CCC3(CCCCN3C)C2)nc1` (stereo not given), for which the INHIBITION is given as -23.5%.
